# According to the supplement of paper PMC3545927:
# The other results are listed elsewhere or left out. The true hit rate is not given.
# Biological target: furin, P09958
# Test: furin cleavage Z-score vs untreated control; higher = more cleavage, active = 3.5 or more, inactive = 1 or less, 8 variable residues between constant flanks
# How it was run: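 In 50 mM HEPES pH 7.5 with CaCl2 and NaCl, purified furin was incubated with bead-anchored 8-mer peptide–cDNA fusions at 1:10 enzyme:substrate in 0.01 ml. Incubation times were 7.5, 15 and 30 min. DNA set free by cleavage was adapter-tagged by PCR and sequenced, with read counts taken as abundance. Log counts relative to furin-free reactions, after lowess adjustment and median absolute deviation scaling, form the cleavage Z-score.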
# Sequence of furin, P09958 (P09958 whole entry): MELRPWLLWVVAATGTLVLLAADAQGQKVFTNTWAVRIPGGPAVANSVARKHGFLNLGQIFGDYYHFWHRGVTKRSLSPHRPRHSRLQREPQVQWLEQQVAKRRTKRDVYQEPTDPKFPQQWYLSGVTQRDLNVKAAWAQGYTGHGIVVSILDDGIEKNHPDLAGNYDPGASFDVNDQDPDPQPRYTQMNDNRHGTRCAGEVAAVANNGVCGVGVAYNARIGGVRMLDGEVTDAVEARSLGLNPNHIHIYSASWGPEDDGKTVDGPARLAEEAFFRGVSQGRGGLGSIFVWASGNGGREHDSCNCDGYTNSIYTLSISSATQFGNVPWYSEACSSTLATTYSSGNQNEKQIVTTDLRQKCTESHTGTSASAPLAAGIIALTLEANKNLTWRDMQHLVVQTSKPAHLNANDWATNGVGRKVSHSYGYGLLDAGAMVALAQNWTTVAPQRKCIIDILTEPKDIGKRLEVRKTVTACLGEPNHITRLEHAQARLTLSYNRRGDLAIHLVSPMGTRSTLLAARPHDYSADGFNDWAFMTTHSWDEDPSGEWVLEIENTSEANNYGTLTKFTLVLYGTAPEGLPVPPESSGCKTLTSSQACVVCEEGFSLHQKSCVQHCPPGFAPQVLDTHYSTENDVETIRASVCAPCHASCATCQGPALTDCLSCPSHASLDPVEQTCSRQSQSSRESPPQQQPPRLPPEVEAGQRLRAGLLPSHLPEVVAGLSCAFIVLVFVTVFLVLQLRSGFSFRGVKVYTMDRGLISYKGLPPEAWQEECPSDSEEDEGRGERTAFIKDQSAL
Sequence,furin cleavage Z-score (7.5 min),furin cleavage Z-score (15 min),furin cleavage Z-score (30 min)
CAMEEFSQHLAGNASASA [HC6],-0.132 (inactive),-1.04 (inactive),-0.188 (inactive)
CAADTVDGAGAGNASASA [CS9],0.142 (inactive),-1.09 (inactive),-0.572 (inactive)
CADEECSQHLAGNASASA [HC1671],0.117 (inactive),0.56 (inactive),-0.0902 (inactive)
CAEAVTSTWVAGNASASA [HC2163],1.01,-0.993 (inactive),-0.235 (inactive)
CAYTPCSGSWAGNASASA [HC1829],-0.863 (inactive),-0.615 (inactive),-0.179 (inactive)
CAEVHTSTWVAGNASASA [HC2195],0.614 (inactive),-0.225 (inactive),1.53
CADPSHITAEAGNASASA [HC1249],-0.448 (inactive),-0.687 (inactive),-1.36 (inactive)
CAAFKIMSGEAGNASASA [HC1093],-0.371 (inactive),-0.656 (inactive),-1.3 (inactive)
CARFKRWKAEAGNASASA [FS-1853],3.27,4.72 (active),6.24 (active)
CARWGRSAQGAGNASASA [FS-3130],4.05 (active),4 (active),4.18 (active)
CARVRRSTAEAGNASASA [FS-2388],12.5 (active),12.2 (active),8.54 (active)
CARPDRSSQGAGNASASA [FS-3016],-1.72 (inactive),-1.8 (inactive),-1.46 (inactive)
CAAGRRSEAEAGNASASA [FS-1877],-2 (inactive),-1.75 (inactive),-0.59 (inactive)
CARVRREDTPAGNASASA [FS-3125],7.61 (active),7.5 (active),6.22 (active)
CARFKKFATEAGNASASA [FS-1700],0.401 (inactive),0.983 (inactive),-0.463 (inactive)
CARPPRPAQGAGNASASA [FS-2057],-0.496 (inactive),-0.739 (inactive),-0.973 (inactive)
CAFTAGYSGGAGNASASA [HC1646],-0.828 (inactive),-0.656 (inactive),-0.88 (inactive)
CAESPCHRPSAGNASASA [HC2337],1.16,0.888 (inactive),-0.202 (inactive)
CATTPCSGSYAGNASASA [HC1929],-0.34 (inactive),-0.574 (inactive),0.025 (inactive)
CASTICSAHLAGNASASA [HC2504],1.31,-0.501 (inactive),1.12
CAVPGAVYTFAGNASASA [HC552],-0.518 (inactive),0.509 (inactive),-0.772 (inactive)
CARTDRSSDRAGNASASA [FS-1796],-0.725 (inactive),-1.9 (inactive),-1.59 (inactive)
CARVRRAAQAAGNASASA [FS-2535],8.23 (active),7.6 (active),6.83 (active)
CAPAAYAAQGAGNASASA [HC781],0.244 (inactive),1.54,0.00948 (inactive)
CARVRRAAQGAGNASASA [FS-2105],8.98 (active),8.61 (active),7.68 (active)
CARALRSSGTAGNASASA [FS-1944],-0.0204 (inactive),-0.353 (inactive),0.495 (inactive)
CARALRSLDLAGNASASA [FS-2325],3.52 (active),2.8,4.65 (active)
CARVRRQLDRAGNASASA [FS-3174],10.3 (active),12.6 (active),9.92 (active)
CARALRSVSRAGNASASA [FS-2641],-0.658 (inactive),-0.337 (inactive),0.074 (inactive)
CARSCRAAQAAGNASASA [FS-3076],0.547 (inactive),1.19,1.76
